The panel holds about 83,000 compounds, 20% with a hit somewhere; the sample as a whole holds those more often.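 Treatment: one concentration, 48 hours, 96-well format. Scoring: percent growth, with anything below 10 considered active.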 A number with no mark means an inactive call. The source made the active and inactive calls.
How the values were obtained:
Assay in all cases: NCI-60 one-dose screen, 48 h (100 = growth as untreated, 0 = no growth, -100 = all killed)
Details in all cases: 10 µM unless noted
EKVX NSCLC = test system: EKVX NSCLC
SN12C renal = test system: SN12C renal
UO-31 renal = test system: UO-31 renal
TK-10 renal = test system: TK-10 renal
ACHN renal = test system: ACHN renal
CAKI-1 renal = test system: CAKI-1 renal
A498 renal = test system: A498 renal
MOLT-4 leukemia = test system: MOLT-4 leukemia
RPMI-8226 leukemia = test system: RPMI-8226 leukemia
OVCAR-8 ovarian = test system: OVCAR-8 ovarian
OVCAR-5 ovarian = test system: OVCAR-5 ovarian
OVCAR-4 ovarian = test system: OVCAR-4 ovarian
SK-OV-3 ovarian = test system: SK-OV-3 ovarian
IGROV1 ovarian = test system: IGROV1 ovarian
OVCAR-3 ovarian = test system: OVCAR-3 ovarian
HS 578T breast = test system: HS 578T breast
NCI/ADR-RES ovarian = test system: NCI/ADR-RES ovarian
CCRF-CEM leukemia = test system: CCRF-CEM leukemia
SR leukemia = test system: SR leukemia

Structure (SMILES) | growth (EKVX NSCLC) | growth (SN12C renal) | growth (UO-31 renal) | growth (TK-10 renal) | growth (ACHN renal) | growth (CAKI-1 renal) | growth (A498 renal) | growth (MOLT-4 leukemia) | growth (RPMI-8226 leukemia) | growth (OVCAR-8 ovarian) | growth (OVCAR-5 ovarian) | growth (OVCAR-4 ovarian) | growth (SK-OV-3 ovarian) | growth (IGROV1 ovarian) | growth (OVCAR-3 ovarian) | growth (HS 578T breast) | growth (NCI/ADR-RES ovarian) | growth (CCRF-CEM leukemia) | growth (SR leukemia)
O=C1NN(C(=O)c2ccc(Cl)cc2)C(c2ccccc2)=N/C1=C\c1cn(-c2ccccc2)nc1-c1ccccc1 | 81.4% | 93.2% | 90.6% | 102% | 98.5% | 80.4% | 69% | 98.6% | 117% | 94.1% | 93.4% | 96.8% | 102% | 95.1% | 112% | 94.8% | 92.9% |  | 
C=C1CCC[C@]2(C)CCC[C@H](C)[C@@H](OC(C)=O)[C@@H]3OC(=O)C(=C)[C@@H]3C[C@H]1O2 | 77.3% | 68.5% | 87.1% | 109% | 80.1% | 69.4% |  | 64% | 54.8% | 61.5% | 101% | 61.2% | 85% | 81.8% | 47.9% | 78% | 73.6% |  | 
O=C(CSC1CCc2ccccc21)N/N=C/c1ccccc1O (configuration not stated) |  | 59.9% | 20% | 37.1% | 34% |  | 101% | 2.59% (active) | 71.5% | 57.3% | 78.1% | 38.1% | 50% |  |  | 84.9% | 24.1% | 18.2% | 17.7%
COc1ccc(C(=O)c2cc(OC)c(OC)c(OC)c2OC)cc1O | 93.8% | 40.5% | 56.5% | 95.9% | 54.5% | 55.4% | 67.7% |  | 44.7% | 61.3% | 92.8% | 83.9% | 20.1% | 57.4% | -21.8% (active) | 16.3% | -8.84% (active) |  | 26.4%
O=S(=O)(c1ccc(OCCO)cc1)c1ccc(OCCO)cc1 | 108% | 106% | 80.6% |  | 102% | 98.9% | 107% | 83.2% | 81% | 102% | 101% | 111% | 118% | 87.5% |  |  | 103% | -21.9% (active) | 99.4%
COc1ccc(-c2ccc(C)n2-c2ccc(-c3nc4cc(Cl)ccc4s3)cc2)cc1 | 90.3% | 90.5% | 85% | 81.6% | 108% | 79.9% | 91.4% |  |  | 104% | 74.6% | 84.8% | 96.7% | 54.9% | 109% | 103% | 95.8% |  | 76.9%
COc1ccc(/C(C#N)=C/c2cc(OC)c(OC)c(OC)c2)cc1 |  | 58.4% | 55% | 68.3% | 49.4% | 50% |  | 32.3% | 31.2% | 57.4% | 65.6% | 87.8% | 47.6% | 44.9% | 36.1% | 91.4% | 20.7% | 26.8% | 11.8%
COc1cc(Nc2ncccc2C(=O)NCc2cn(Cc3cccc(Oc4ccccc4)c3)nn2)cc(OC)c1 | 46.2% | 42.9% | 49.8% |  | 53.6% | 36.9% | 24.2% |  |  | 53.9% | 83.2% | 70.6% | 41.9% | 58.5% | -2.42% (active) | 49.1% | 9.54% (active) |  | 25.3%
COc1ccc(NC(=O)c2cc(OC)c(OC)c(OC)c2)cc1O | 97.1% | 43.4% | 66.8% | 88.9% | 57.6% | 46.8% | 46% | 64.4% | 51.8% | 57.6% | 83.4% | 57.4% | 29.1% |  | -27.6% (active) | -10.2% (active) | 13.2% |  | 
CNC(=S)NNC(=O)C1CC1 | 105% | 109% | 77.5% | 119% | 106% |  |  | 85.1% | 98.9% | 94.7% | 107% | 113% | 105% |  | 116% | 112% | 110% | 97.3% | 67.5%
CCc1cnc(=S)n(-c2ccccc2)c1 |  | 103% | 97% | 122% | 99.6% |  | 117% | 125% | 119% | 113% | 97.3% | 135% | 105% | 105% |  | 108% | 98.3% | 129% | 99.6%
CC(=O)Oc1cccc(S(=O)(=O)n2cc(C(=O)C(=O)Nc3ccncc3)c3ccccc32)c1 | 51.4% | 85.1% | 75.3% |  | 88% | 67.5% | 63.3% | 90.9% | 65.2% | 89.7% | 90.8% | 78% | 92.5% | 84.7% | 101% | 98.5% | 80.2% |  | 
O=C(Nc1ccc2c(c1)OCCO2)C(=O)c1c[nH]c2ccccc12 | 52.9% | 42.4% | 50.9% | 75.1% | 57.4% | 49.7% | 26.3% | 16.8% | 21.6% | 53.5% | 45.2% | 51.2% | 12.8% | 44.5% | -45.1% (active) | 13.1% | -30.3% (active) |  | 
NC1=NN(O)C2=CC([N+](=O)[O-])C=CC2=N1 (configuration not stated) | 99.5% | 112% | 93.3% |  | 105% | 93.8% | 109% | 111% | 99.2% | 99.4% | 118% | 108% | 100% | 120% | 99.8% | 98.8% | 93.4% | 104% | 94.8%
O=S1(=O)CCC(N(/N=C/c2ccco2)c2ccccc2)C1 (configuration not stated) |  | 109% | 86% | 101% | 106% | 107% | 113% | 97.1% | 100% | 94.7% | 107% | 127% | 110% | 104% | 105% | 94.3% | 98.7% | 94% | 91%
COc1ccc(-c2cnoc2-c2ccc(OC)cc2O)cc1 | 82.9% | 37.2% | 74.5% | 86.9% | 57.4% | 45.2% | 7.36% (active) | 44.2% | 49.6% | 51.4% | 64.1% | 75.1% | 30% | 51.6% | -11.3% (active) | -7.48% (active) | -21% (active) |  | 
COc1ccc(-c2c(N)n[nH]c2-c2cc(OC)c(OC)c(OC)c2)cc1 | 48% | 38.5% | 27.3% | 59.8% | 40% | 57% | -3.53% (active) | 25.4% | 27% | 21.2% | 37.5% | 47.7% | 15.4% | 26.9% | -36.1% (active) | -8.33% (active) | -20.2% (active) |  | 
COc1ccc(C(=O)N2NC(=O)/C(=C/c3ccc(F)cc3)N=C2c2ccccc2)cc1 | 88.4% | 84.7% | 91.7% |  | 94.2% | 86.1% | 69.2% | 42.4% | 70.3% | 97.4% | 95.9% | 109% | 103% | 99% | 105% | 101% | 81.3% |  | 51.5%

Source: PubChem BioAssay (NCI)
